Source: PubChem BioAssay (several laboratories)
An excerpt weighted towards active compounds, which were near 5.6% of everything screened.
PfM18AAP inh = blocks P. falciparum M18 aspartyl aminopeptidase. inhibition, % at 7.35 µM. recombinant PfM18AAP, H-Glu-NHMec fluorogenic cleavage. actives 1.2% (n = 290,000);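 active = inhibition above the campaign mean inhibition over all tested compounds plus 3 SD, cut at about 28% in these data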;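 also: 0% = plate median of test compound wells and 100% = 2 mM ZnCl2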
Cardio protect = protects H9c2 cardiomyocytes from peroxide injury. H2O2 injury protection, ATPLite, 2 h. protection from H2O2 cell death, % at 20 µM. actives 0.63% (n = 360,000);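 active = compounds giving at least 50% protection of heart cells from peroxide-induced death in the single-dose screen, raw or plate-pattern-corrected value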;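 also: 0% = DMSO wells with peroxide and 100% = DMSO wells without peroxide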
PfGluPho inh = PfG6PD (Plasmodium falciparum) enzyme inhibition; inhibition, % at 20 µM; actives 0.78% (n = 350,000); AID 504690; PfGluPho enzyme, NADPH resazurin-diaphorase fluorescence;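 active = inhibition reaching at least a set limit at 20 µM in the primary screen, cut at about 59% in these data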;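 also: 0% = DMSO wells with substrate and 100% = DMSO wells lacking glucose-6-phosphate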
ALR H2O2 inh = blocks human ALR sulfhydryl oxidase activity; AID 485317; actives 3.8% (n = 290,000); P55789; purified ALR, DTT oxidation, H2O2 HRP-luminol luminescence; inhibition, % (concentration not given with the values);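 active = mean replicate inhibition above about 79%, with every replicate also reaching it, limit read from the data; inconclusive = only one of the two criteria met; inactive = mean below limit and not every replicate reaching it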
Target sequence (P55789 whole entry, looked up): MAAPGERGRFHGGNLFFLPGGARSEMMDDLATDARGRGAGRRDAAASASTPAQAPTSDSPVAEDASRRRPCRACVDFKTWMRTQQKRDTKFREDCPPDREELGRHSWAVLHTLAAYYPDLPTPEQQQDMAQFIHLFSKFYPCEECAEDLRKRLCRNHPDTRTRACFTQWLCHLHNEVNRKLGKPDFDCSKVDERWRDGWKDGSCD
PHOSPHO1 block = inhibitors of human PHOSPHO1 phosphatase; Q8TCT1; recombinant PHOSPHO1, absorbance phosphatase assay; inhibition, % at 13.3 µM; actives 1.1% (n = 290,000); in the data active = inhibition above about 60%
Target sequence (Q8TCT1 whole entry, looked up): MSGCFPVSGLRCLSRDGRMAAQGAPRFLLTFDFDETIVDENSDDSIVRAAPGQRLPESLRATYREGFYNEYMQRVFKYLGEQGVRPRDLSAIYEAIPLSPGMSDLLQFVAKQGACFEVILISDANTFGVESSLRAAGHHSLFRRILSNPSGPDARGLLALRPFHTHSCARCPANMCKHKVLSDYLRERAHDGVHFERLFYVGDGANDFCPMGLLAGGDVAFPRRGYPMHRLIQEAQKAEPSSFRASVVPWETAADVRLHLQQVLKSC
PfG6PD confirm = PfG6PD inhibition, single-dose confirmed; shares compounds with PfGluPho inh; recombinant PfGluPho, NADPH-diaphorase-resazurin fluorescence; inhibition, % at 20 µM; actives 34% (n = 2,400);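 active = inhibition of at least 50% at 20 µM in any single replicate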;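 also: 0% = DMSO with substrate and 100% = DMSO lacking glucose-6-phosphate substrate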
Diaphorase 10uM = counter-screen for P. falciparum G6PD inhibitors: diaphorase inhibitors, oxidizers. AID 504862. diaphorase-coupled resazurin reduction, fluorescence, NADPH 10 uM. shares compounds with PfGluPho inh. inhibition, % at 20 µM. actives 39% (n = 820);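 active = average inhibition reaching 50% or more with the compound at 20 µM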;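 also: resorufin red fluorescence formed as diaphorase reduces resazurin using NADPH; 0% = DMSO with enzyme and 100% = DMSO without enzyme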
Diaph ctr 30uM = inhibits diaphorase or oxidizes, flagging false PfG6PD hits. shares compounds with PfGluPho inh. Diaphorase/resazurin coupled assay, resorufin fluorescence, 30 uM NADPH. inhibition, % at 20 µM. actives 29% (n = 820). AID 504863;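 active = inhibition averaging 50% or more, tested at 20 µM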;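 also: 0% = DMSO with enzyme and 100% = DMSO wells lacking diaphorase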
The depositor's hits bear a star; ? = inconclusive; nt = not tested or not shown.

SMILES	PfM18AAP inh	Cardio protect	PfGluPho inh	ALR H2O2 inh	PHOSPHO1 block	PfG6PD confirm	others
CCOC(=O)c1sc(=S)n(C)c1NC(=O)c1ccc(F)cc1	-10	-2	72*	-1	4	41
CCOC(=O)c1sc(N/N=C/c2ccccc2)nc1C	2	-5	66*	nt	-10	23
CCCCN(CCCC)C(=O)c1sc2nc(N3CCOCC3)c3c(c2c1N)CCCC3	32*	3	71*	nt	-38	-6
CC1(C)Cc2c(c(N3CCCC3)nc3sc(C(=O)Nc4ccccc4)c(N)c23)CO1	23	2	33	0	33	nt
O=C(N=C1SC2CS(=O)(=O)CC2N1CCc1ccccc1)C1CC1 (stereo not given)	1	6	7	-3	45	nt
Cc1cc(C)c(C)c(Cn2c(CO)nc3ccccc32)c1C	-4	-12	69*	3	-32	36
N#Cc1ccc(CN2CCN(C(=O)CC(NC(=O)c3ccccc3)c3ccccc3)CC2)cc1 (stereo not given)	7	0	-2	nt	14	nt
CC(C)Oc1ccccc1C1CC(=O)Nc2cc3c(cc21)OCO3 (stereo not given)	-7	-10	80*	7	-4	40
CCc1nc2ccc(C(=O)N3CCCC(C(N)=O)C3)cn2c1N(C)Cc1ccc(OC)cc1 (stereo not given)	nt	0	nt	nt	nt	nt
S=C(NCc1ccccc1)NNc1nc2ccccc2[nH]1	15	-8	77*	?	57	45
Cc1cc(SCC(=O)N/N=C/c2ccco2)nc2ccccc12	7	4	80*	58	27	52*	Diaphorase 10uM=58*;Diaph ctr 30uM=48
c1ccc(OCc2nnc3sc(-c4cccs4)nn23)cc1	22	-2	86*	nt	61*	34
COC(=O)C(C)Sc1nc2ccsc2c(=O)n1Cc1ccccc1 (stereo not given)	-1	0	-18	0	27	nt
Cc1cc([N+](=O)[O-])c(C)cc1-c1ccc(/C=N/n2cnnc2)o1	15	3	8	-16	34	nt
C/C(=N\Nc1ccc([N+](=O)[O-])cc1)c1ccc(O)cc1	1	-11	66*	99*	32	2
O=c1[nH]c(NCCO)c(N=Cc2ccccc2)c(=O)[nH]1	nt	4	68*	-5	nt	104*	Diaphorase 10uM=79*;Diaph ctr 30uM=43
O=C(OCC(=O)N1CCN(c2ccccc2)CC1)c1cc(F)c(F)cc1Cl	nt	12	4	nt	nt	nt
CCc1cc(N2CCOCC2)cc2c1[nH]c1ccccc12	2	-3	67*	68	24	45
Clc1ccc(Cl)c(-c2nn3c(COc4ccccc4)nnc3s2)c1	15	-7	60*	0	52	36
CSc1ccc(OC2(C)CCN(Cc3cc4ccccc4o3)C2)cc1 (stereo not given)	nt	-4	nt	nt	nt	nt
CN1OC[C@@H]2CN(Cc3ccc4c(c3)OCO4)[C@H](c3ccc(N4CCCCC4)cc3)C[C@@H]21	nt	-8	nt	nt	nt	nt
Cc1ccc(Nc2cc(C)nc3ncnn23)cc1	-5	10	-9	-5	8	nt
C/C(=N\Nc1ccc(C)c(Cl)c1)c1cccnc1	18	-6	96*	99*	39	37
Nc1nc(Sc2ccc([N+](=O)[O-])c3nonc23)c2[nH]cnc2n1	nt	-20	122*	nt	nt	109*	Diaphorase 10uM=97*;Diaph ctr 30uM=85*
Cc1ccc(CNC(=O)N2CCN(c3ccc(C)cc3)CC2)cc1	0	-3	-17	-1	nt	nt
CCc1cc(-c2n[nH]c(C)c2-c2ccccc2Cl)c(O)cc1OC	-2	-13	98*	1	22	51*	Diaphorase 10uM=55*;Diaph ctr 30uM=34
O=S(=O)(Nc1ccccc1N1CCCCC1)c1ccc(Cl)s1	5	-14	86*	-6	17	22
COC(=O)c1ccc(-n2c(C)cc(C(=O)CSc3cccc[n+]3[O-])c2C)cc1	-4	1	11	1	36	nt
Cc1cccc(NC(=O)C2CCCN2C(=O)OCc2ccccc2)c1 (stereo not given)	nt	-4	11	8	nt	nt
Cc1ccc(CN2CCSc3ccc(C(=O)NCc4ccco4)cc32)cc1	4	-2	11	47	-18	nt
